From the supplement of paper PMC13380429 come the findings set out here.

Unmarked numbers belong to inactive results.

The test system of this assay is Vero E6 infected with SARS-CoV-2. Nature of the assay: inhibition of SARS-CoV-2 cytopathic effect; higher = more antiviral protection, active = above 15. To be noted: 10000 nM; 48 h.
Consider `O=C1NCN(c2ccccc2)C12CCN(CCCC(c1ccc(F)cc1)c1ccc(F)cc1)CC2` [fluspirilene], for which the “inhibition of SARS-CoV-2 cytopathic effect” value (“inhibition” for short) is 10.3%.
On to `CC(C)Oc1ccc2c(=O)c3cc(C(=O)O)ccc3oc2c1`, for which the “inhibition” value is -1%.
`COc1ccc(-c2nc(-c3ccc(-c4cccc(Cl)c4)o3)[nH]c2-c2ccc(OC)cc2)cc1` [neurodazine]: the “inhibition” value is 1.25%.
Turning to `C[C@@H](N)c1ccc(C(=O)Nc2ccnc3[nH]ccc23)cc1`, the “inhibition” value was -13.4%.
As to `CC1CCN(CCCC(=O)c2ccc(F)cc2)CC1` [melperone], the “inhibition” value is 2.13%.
In the case of `C1CCN2C[C@@H]3C[C@@H](CN4CCCC[C@@H]34)[C@H]2C1` [sparteine-sulfate] it was -2.55%; in that of `Oc1c(I)cc(I)c(O)c1I` [riodoxol], -0.9%.
In the case of `Nc1ccc(S(=O)(=O)c2ccc(N)cc2)cc1` [dapsone] it was 1.03%.
Regarding `CCCCC/C=C\C/C=C\C/C=C\C/C=C\CCCC(=O)Nc1ccc(O)cc1`, the “inhibition” value is -4.16%.
Turning to `Cc1ccc(-c2cc(C(F)(F)F)nn2-c2ccc(S(N)(=O)=O)cc2)cc1` [celecoxib], the “inhibition” value is -4.95%.
Turning to `C=CC(=O)O` [acrylate], the “inhibition” value is -1.97%.
On to `CCOC(=O)c1c(C)n(C)c2ccc(O)cc12` [mecarbinate], for which the “inhibition” value was -2.61%.
